Holding throughout (test): yeast three-hybrid, YBZ-1, SC-Leu-His + 0.5 mM 3-AT, 4 days
What all share (conditions): tags: N-Gal4 AD-HA kept; label: inside an RPR1-promoter hybrid RNA with tandem MS2 sites; ssRNA

Assay [1] has as its target PUM1 PUF domain R3-GCE (Homo sapiens, UniProt Q14671 828-1176, C935G;R936C;Q939E). In short, it runs like this: (§1)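 Sequencing with Illumina followed PCR amplification of the repeat regions from transformants grown four days on SC-Leu (input) or SC-Leu-His + 0.5 mM 3-AT (selection). The transformants were strain YBZ-1 with a LexA–MS2 coat fusion and a HIS3 reporter, carrying Pumilio-1 PUF domain libraries and matching RNA elements. The interaction score is the log change in variant frequency from input to selection, computed in log2 with a pseudocount of 1 for absent variants.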

For assay [2], the target named is PUM1 PUF domain R5-QRR (Homo sapiens, UniProt Q14671 828-1176, C1007Q;Q1011R). In short, it runs like this: as §1
Assay [3] concerns the target PUM1 PUF domain R4-WAW (Homo sapiens, UniProt Q14671 828-1176, N971W;H972A;Q975W). In short, it runs like this: as §1
Assay [4] deals with PUM1 PUF domain R8-YFR (Homo sapiens, UniProt Q14671 828-1176, N1122Y;Y1123F;Q1126R). The gist of the method:
as §1

Assay [5] addresses T1, PUM1 PUF domain R6-WWR (Homo sapiens, UniProt Q14671 828-1176, N1043W;Y1044W;Q1047R).
T1 sequence: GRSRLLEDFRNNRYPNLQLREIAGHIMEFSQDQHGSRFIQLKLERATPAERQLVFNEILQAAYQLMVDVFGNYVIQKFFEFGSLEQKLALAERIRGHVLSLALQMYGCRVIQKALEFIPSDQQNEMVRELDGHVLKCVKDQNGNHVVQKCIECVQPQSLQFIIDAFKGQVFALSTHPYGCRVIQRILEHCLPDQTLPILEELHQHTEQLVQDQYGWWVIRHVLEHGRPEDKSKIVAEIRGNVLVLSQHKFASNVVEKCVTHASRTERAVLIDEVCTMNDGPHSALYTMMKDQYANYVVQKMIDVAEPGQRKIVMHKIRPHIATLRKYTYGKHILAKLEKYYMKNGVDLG
The gist of the method: as §1

For assay [6], the target named is PUM1 PUF domain R5-KQL (Homo sapiens, UniProt Q14671 828-1176, C1007K;R1008Q;Q1011L). In short, it runs like this: as §1
The target of assay [7] is T2, PUM1 PUF domain R6-KYR (Homo sapiens, UniProt Q14671 828-1176, N1043K;Q1047R).
T2 sequence: T1 sequence with W216K, W217Y
In short, it runs like this:
as §1

The target of assay [8] is PUM1 PUF domain R3-VNV (Homo sapiens, UniProt Q14671 828-1176, C935V;R936N;Q939V). In short, it runs like this:
as §1

Assay [9] deals with PUM1 PUF domain R8-CWR (Homo sapiens, UniProt Q14671 828-1176, N1122C;Y1123W;Q1126R). The gist of the method: as §1
Assay [10] has as its target PUM1 PUF domain R8-KWR (Homo sapiens, UniProt Q14671 828-1176, N1122K;Y1123W;Q1126R). In short, it runs like this: as §1
Assay [11] concerns the target PUM1 PUF domain R1-VWR (Homo sapiens, UniProt Q14671 828-1176, S863V;R864W;Q867R). The gist of the method:
as §1

For assay [12], the target named is PUM1 PUF domain R1-RRV (Homo sapiens, UniProt Q14671 828-1176, S863R;Q867V). In short, it runs like this: as §1
The target in assay [13] is PUM1 PUF domain R5-DWH (Homo sapiens, UniProt Q14671 828-1176, C1007D;R1008W;Q1011H). The gist of the method:
as §1

Residue numbers refer to the chain shown, from its start.

Sequence of PUM1 PUF domain R5-QRR (Q14671 828-1176 C1007Q/Q1011R): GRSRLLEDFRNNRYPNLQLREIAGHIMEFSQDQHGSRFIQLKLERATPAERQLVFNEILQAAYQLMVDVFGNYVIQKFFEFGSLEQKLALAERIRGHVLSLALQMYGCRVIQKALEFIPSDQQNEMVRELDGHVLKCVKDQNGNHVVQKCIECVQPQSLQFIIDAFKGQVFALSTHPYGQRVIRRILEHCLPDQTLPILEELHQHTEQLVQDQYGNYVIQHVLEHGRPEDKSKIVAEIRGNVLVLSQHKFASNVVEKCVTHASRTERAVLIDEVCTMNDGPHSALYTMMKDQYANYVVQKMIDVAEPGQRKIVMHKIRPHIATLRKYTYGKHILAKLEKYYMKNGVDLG
Sequence of PUM1 PUF domain R4-WAW (Q14671 828-1176 N971W/H972A/Q975W): as the sequence (Q14671 828-1176 C1007Q/Q1011R) above, with N144W, H145A, Q148W, Q180C, R184Q counted along it
Sequence of PUM1 PUF domain R5-KQL (Q14671 828-1176 C1007K/R1008Q/Q1011L): as the sequence (Q14671 828-1176 C1007Q/Q1011R) above, with Q180K, R181Q, R184L counted along it

Turning to “GGCUAGAACUAGUGGAUCCCCCGGCGCCCGGCGGCUCGAGCCCGGGUAAGUGUAAGUAGUCUGCAUGCCGCCGGGCGCCAUGCCUGCAGGUCGACUCUAGAAAACAUG”, the binding signal in [1] is 4.51 log2 enrichment (interaction score).

For the sequence “GGCUAGAACUAGUGGAUCCCCCGGCGCCCGGCGGCUCGAGCCCGGGUAAGUGUAAAUAGUCUGCAUGCCGCCGGGCGCCAUGCCUGCAGGUCGACUCUAGAAAACAUG”, the binding signal is 1.74 log2 enrichment (interaction score) in [2]; 5.21 log2 enrichment (interaction score) in assay [3]; 5.17 log2 enrichment (interaction score) in [4]; 5.15 log2 enrichment (interaction score) in assay [5]; 1.4 log2 enrichment (interaction score) in assay [6]; 5.19 log2 enrichment (interaction score) in assay [7]. The binding signal in [8] is 3.12 log2 enrichment (interaction score); in [9], 4.45 log2 enrichment (interaction score); in assay [10], 5.93 log2 enrichment (interaction score).

Consider “GGCUAGAACUAGUGGAUCCCCCGGCGCCCGGCGGCUCGAGCCCGGGUAAGUGUAAAUCGUCUGCAUGCCGCCGGGCGCCAUGCCUGCAGGUCGACUCUAGAAAACAUG”, for which the values for the binding signal in assay [11] and in [12] were 1.8 log2 enrichment (interaction score) and 3.63 log2 enrichment (interaction score), respectively.

“GGCUAGAACUAGUGGAUCCCCCGGCGCCCGGCGGCUCGAGCCCGGGUAAGUGUGAAUAGUCUGCAUGCCGCCGGGCGCCAUGCCUGCAGGUCGACUCUAGAAAACAUG”: the binding signal was 3 log2 enrichment (interaction score) in assay [2] and 4.75 log2 enrichment (interaction score) in assay [13].

Consider “GGCUAGAACUAGUGGAUCCCCCGGCGCCCGGCGGCUCGAGCCCGGGUAAGUGUAUAUAGUCUGCAUGCCGCCGGGCGCCAUGCCUGCAGGUCGACUCUAGAAAACAUG”, for which the binding signal in [3] is 4.31 log2 enrichment (interaction score).

Take “GGCUAGAACUAGUGGAUCCCCCGGCGCCCGGCGGCUCGAGCCCGGGUAAGGGUAAAUAGUCUGCAUGCCGCCGGGCGCCAUGCCUGCAGGUCGACUCUAGAAAACAUG”: the binding signal in assay [9] is 2.72 log2 enrichment (interaction score).

Regarding “GGCUAGAACUAGUGGAUCCCCCGGCGCCCGGCGGCUCGAGCCCGGGUAAGUGAAAAUAGUCUGCAUGCCGCCGGGCGCCAUGCCUGCAGGUCGACUCUAGAAAACAUG”, the binding signal in assay [5] is 2.69 log2 enrichment (interaction score).

The values above are taken from PMC8384837, “Expanding the binding specificity for RNA recognition by a PUF domain”.
